In PubChem BioAssay AID1508600 (Functional Genomics Laboratory (NCATS/FGL), 2020):
Out of some 53,000 sequences screened, about 3,700 (7%) were called active.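 The calls were made as follows: active = gene knockdowns whose robust z-score for IL-1 alpha signal is at least 2 or at most -2, so actives lie on both sides; inactive = the rest.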 The sample as a whole holds a higher share of actives than the screen did.

assay: Components of the Cytosolic LPS Sensing Pathway: Gene Identification via Genome-wide siRNA Screen; details: RAW264.7 macrophages, IL-1a HTRF, actives lie on both sides, screened at 100 nM (by protocol), cells primed 5 h with Pam3CSK4 first;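 also: robust z of the log signal after scaling to non-targeting control siRNA wells of the plate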
How it was run: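 RAW264.7; siRNA 100 nM final, RNAiMAX, 48h 37 degrees C; Pam3CSK4 5 h; LipidA + TransIT-TKO 24 h; IL-1a HTRF; CellTiter-Glo viability; robust z vs negative-control median.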

| Sequence | z-score |
| --- | --- |
| GGACUACUUUAAGGAUUGGTT against Tfip11 | -2.97 (active) |
| GCUUGUGAGUGGAACUUUCTT against Mcm6 | 0.62 (inactive) |
| CCUACAACGAACGGGAGAATT against Dpm1 | 0.408 (inactive) |
| GCUUCAUCCUAGCGGUUUGTT against Dad1 | -0.899 (inactive) |
| GGAUAAAUGGUACAUUCAGTT against Coa7 | 0.958 (inactive) |
| GGAGUGGUGUGUCAUUGAUTT against Impact | -0.663 (inactive) |
| GGAAGGAAGCAGAGAGUUATT against Ndel1 | 2.92 (active) |
| GGAGGAGAGGAGAAUAGCATT against Atp5k | -0.586 (inactive) |
| GGGUUUCAACGGCUGUGACTT against Mef2d | -2.73 (active) |
| GGACUUUGCCCUGGAUUCUTT against Cnot1 | -0.216 (inactive) |
| GGGUAGCUACGAAGAGGAATT against Ros1 | 1.72 (inactive) |
| CCCUCAUUUACUCUAGUAATT against Defb12 | 0.714 (inactive) |
| GGCAAGAAGUGUGAUGAACTT against Kansl3 | -2.81 (active) |
| CCGUAAGUCUCGGAUCUCCTT against Plcxd1 | 0.373 (inactive) |
| GGGAAACUCUGCAUGAGUATT against Tenm1 | -0.137 (inactive) |
| CCUAAGUUCCUGAAAAUAUTT against Epha5 | -0.454 (inactive) |
| GGGCCUUAAUUUUCCUUUUTT against Podxl | -0.107 (inactive) |
| GGAUUUGUGUCCAUCGUGCTT against Olfr66 | 0.00905 (inactive) |
| GCAUUUCAGCAGAACAAUATT against Phldb1 | 0.5 (inactive) |
| GCAGUUAACUACGUUGCAATT against Zranb2 | -0.44 (inactive) |
| GGAAUUCCGAAUAUUCCAGTT against Tsen2 | 1.51 (inactive) |
| GGCCUACGUGCUAAACAUCTT against Atp1b1 | 1.77 (inactive) |
| GCUCAGCUAGCAGAAAUUCTT against Nlrp2 | -1.76 (inactive) |
| GGAUUCUUCGCUCCAAUGATT against Pacs1 | 0.73 (inactive) |
| GGAUCAACCACAUCAGCUCTT against Hrh2 | -0.838 (inactive) |
| GGUGGUUAUUUAUUGGUGATT against Sp6 | -0.272 (inactive) |
| CCUUUUCCAUGCCUACUCCTT against Bag3 | 0.339 (inactive) |

| Sequence | z-score |
| --- | --- |
| GCAGAGAGGAUAACUGACCTT against Slc25a44 | -0.723 (inactive) |
| CGUGGACUCUAUAAUCAACTT against Map7d1 | 2.47 (active) |
| GGUCAAGUAUCUGAGAAAATT against Selenoh | 0.154 (inactive) |
| UAGUCAUUGGGAUUCCUUCTT against Olfr112 | 2.98 (active) |
| GGACAUGGAUGACACUGAUTT against Tsr3 | -1.99 (inactive) |
| GCCCUCCGAGAAAAACAUCTT against Gjb5 | 2.05 (active) |
| CGUGAAAUAGAUGAUACCUTT against Cdc5l | 0.625 (inactive) |
| CCAUUGGAGGAUAAGUUUUTT against Mtm1 | -0.0988 (inactive) |
| GCUGGUGUCGGCAAAUCCUTT against Wnk1 | -0.62 (inactive) |
| GGCAUUCAGGAAGUUACUGTT against Krt75 | -1.63 (inactive) |
| CCACCCUGAUUUAAGAAGGTT against Ndufs3 | 2.53 (active) |
| GGAAUUCUUUCCAAACUGGTT against Steap1 | -0.0141 (inactive) |
| GCAUUAUCUGUGAAAAUCCTT against En2 | 0.262 (inactive) |
| GGAGAAUGACUACUAUACUTT against Stt3a | -0.127 (inactive) |
| GGAUUUAUUGACCUCUUAATT against Sp8 | 2.41 (active) |
| GCGACUGACACUAACAGAATT against Poc1a | -0.261 (inactive) |
| GAUGUUCUGCAUCUACUUUTT against Olfr545 | 1.46 (inactive) |
| GGAAAUAUUUUCUCAGCAATT against Pcdhga1 | 1.52 (inactive) |
| GCGAAAGACGAUCAAAACCTT against Scn1a | 0.841 (inactive) |
| GCAUGUUUACCUCAAAGUGTT against Cd209e | 0.843 (inactive) |
| GCCUUGACGAUAGAUUAUUTT against Irf2 | 1.36 (inactive) |
| GGAACUUUUGGCCAGCAAGTT against Opa1 | 1.59 (inactive) |
| GGUGGAAGAGGAGAGUGAATT against Ncl | -0.284 (inactive) |
| GGUCAGUUGAGAUGUUUUUTT against Pag1 | 0.346 (inactive) |
| GGUGCUAGUGGUGACCAUGTT against Pign | 2.2 (active) |
| CUGAUCCUUCAAUUAACAUTT against Olfr202 | 0.0318 (inactive) |
| GGAAGUAUGUGUUUCUCAGTT against Prr9 | -2.41 (active) |
